This is one part of a sample in which hits are shown more often than they occur.
Pf Dd2 growth – inhibitors of Plasmodium falciparum Dd2 growth; 120,000 compounds, 4.3% hits; AID 1347417; Potency, µM (titrated, usually from 28.9 µM), for inactives: at the highest dose activity, negative = inhibition, most hits filed as inhibitors; P. falciparum Dd2 growth, SYBR Green, 72 h; active means well fitted inhibition curve with a large enough effect;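 further: plate controls were DMSO vehicle for no effect and reference drug for full effect; nearly all actives have a fitted effect of over 65% in size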
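Readout: SYBR Green fluorescence, 485 nm excitation, 535 nm emission, after ~16 h lysis at 37C. Before that, Dd2-infected red cells (2.5% hematocrit) grew 72 h with compound, 29 uM top final concentration.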
* hit, by the source's call; i = inactive; [ ] = another dose, or the depositor's remark. Potency means the concentration at half of the fitted maximal effect.

SMILES	Pf Dd2 growth
Cc1ccc(S(=O)(=O)Nc2ccc3c(c2)CN(Cc2ccccc2)C(=O)CO3)cc1	i
COCC(=O)NC1CCC12CCN(C(=O)c1ccc3ccccc3n1)CC2 (configuration not stated)	i
Cc1ccc(Cn2c(C3CCN(C(=O)c4cc(C)cc(C)c4)CC3)n[nH]c2=O)cc1	8.9µM*
COc1ccc(S(=O)(=O)N2CCCC(Cc3noc(-c4ccccc4)n3)C2)cc1 (configuration not stated)	4.5µM*
CCNC(=O)N1CCCCCNC(=O)CC1c1ccccc1 (configuration not stated)	20%
Cc1ccccc1CN1CC[C@H](c2nnc(-c3cncn3C)o2)C1	0%[44.1 µM]
Cc1ccccc1CN1Cc2nc(-c3cnn(Cc4ccccc4)c3)ccc2OCC1=O	-40%[44.1 µM]
CNC(=O)C1(N2CCC[C@H]2C(=O)N(C)CCN(C)C)CCOCC1	22%[44.1 µM]
COc1cccc(CN2Cc3nc(-c4cnn(Cc5ccccc5)c4)ccc3OCC2=O)c1	i
CN(CCc1ccccn1)C(=O)[C@@]12CCCC[C@H]1N(C)C(=O)CC2	13%
CSCC(=O)N1CC[C@H](NC(=O)Nc2ccc(F)cc2F)[C@H]1C(=O)N[C@@H](Cc1cccs1)C(N)=O	12%
COC1CCN(C(=O)c2ccnc(-c3nnc4ccc(N(C)c5ccccc5)nn34)c2)CC1	i
O=C1CCN(Cc2ccccc2)CCOCCN1	0%
COCCOCc1nc(C2CCN(C(=O)Nc3cccc(Cl)c3)CC2)no1	-17%
COc1ccc2cc(C3CN(C(=O)c4cccc(CO)n4)CCO3)ccc2c1 (configuration not stated)	2%
Cc1ccc(Oc2c(C(F)(F)F)oc3c(CN4CCC(C)CC4)c(O)ccc3c2=O)cc1	1µM*
COc1ccccc1CCC(=O)NC(C)C(=O)N1CCN(c2ccccn2)CC1 (configuration not stated)	i
COc1ccc(C2Cn3nnc(C(=O)NCc4cccc(C(F)(F)F)c4)c3CO2)cc1 (configuration not stated)	i
O=C(C1COc2ccccc2O1)N(Cc1cccnc1)c1nc2c(Cl)cccc2s1 (configuration not stated)	i
O=C(c1ccccn1)N1CC[C@@H]2[C@@H](CCC(=O)N2CCc2cnc[nH]2)C1	1%
CCOC(=O)c1c(NC(=O)/C=C/c2ccc(OC)c(OC)c2)sc(C(C)=O)c1C	40%
Cn1c([C@H]2CCN(Cc3cccc(C#N)c3)C2)nc2ccccc21	10µM*
CC(C)CCN1CCC(N2CCN(S(=O)(=O)c3ccc(F)cc3)CC2)C1=O (configuration not stated)	-16%
COc1ccc(C(=O)NC2CCN(c3cc(-c4ccccc4)[nH]n3)C2)c(C)c1 (configuration not stated)	i
Cc1cccc2nc(-c3ccc(N(C)C)cc3)c(Nc3ccc4c(c3)OCO4)n12	7.9µM*
SMILES	Pf Dd2 growth
Cc1ccc(Nc2ccnc(N3CC4CCC(C3)N4CC(F)(F)F)n2)cc1	10µM*
CCOc1ccc(NCc2cccn2-c2nnc(N3CCC(C(=O)NCCc4ccc(OCC)c(OCC)c4)CC3)s2)cc1	6.3µM*
C[S+](=O)([O-])Nc1cccc(Nc2cnc3ccc(-c4ccccc4)nn23)c1	13µM*
CC(C)c1nc2c(NC(=O)c3cccc(Br)c3)cccn2n1	3.2µM*
Cc1nc2n(c1C(=O)NCCOc1ccccc1)CCC(Nc1ccc(F)cc1)C2 (configuration not stated)	i
COc1ccc(-c2cc(C[C@H]3CNCC[C@H]3CC(=O)N3CCN(c4ccccc4OC)CC3)no2)cc1	-26%
COc1ccc(-c2cc(N3CCC(NC(=O)c4cc(F)ccc4Cl)CC3)n[nH]2)cc1	-11%
O=C1Nc2ccccc2CC12CN(CC1CCNC1)C2 (configuration not stated)	19%[44.1 µM]
O=C(NC1CCCc2c1cnn2-c1ccc(F)cc1F)c1ccsc1 (configuration not stated)	-17%
Cc1ccc(-c2ccc3nnc(CNC(=O)c4ccc(C)cc4C)n3n2)cc1	0%
CNc1nc(C(=O)N2CCC3(CC2)c2nc[nH]c2CCN3C)cs1	20%
Cc1ccc(C(=O)N2C[C@H](c3nc(-c4ccncc4)no3)[C@@H](C)C2)c(C)c1	i
COc1ccc(NC(=O)CSc2nncn3c2cc2oc(C)cc23)cc1OC	13%
Cc1cccc(NC(=O)C2CCN(C(=O)c3nnn4cc(C)[nH]c(=O)c34)CC2)c1	i
N#Cc1c(-c2ccccc2)cc(-c2ccccc2)nc1SCC(=O)Nc1ccc(Cl)cc1	-13%
Cc1cccc([C@H]2C[C@@H](O)[C@@H](O)[C@@H]2NC(=O)C2CCOCC2)c1	24%[44.1 µM]
COc1ccc(Cn2c(=O)[nH]c3cc(C(=O)N4CCN(c5ccccc5)CC4)ccc3c2=O)cc1	3%
COc1ccc2c(c1)OCC(CNC(=O)c1cc(-c3ccncc3)n[nH]1)C2 (configuration not stated)	13µM*
CC(C)N1CC2CCC(C1)N2CC1CCCC1	-38%[44.1 µM]
O=C(C1CC2(CCNCC2)CN1)N1CCc2c(nc(CC3CC3)[nH]c2=O)C1 (configuration not stated)	3%
CCOc1ccccc1C(=O)N[C@@H]1CN(Cc2cccnc2)C[C@H]1CN(C)C	-37%
O=c1c2cc(-c3ccccc3)nn2ccn1CC(O)c1ccccc1 (configuration not stated)	i
COc1ccc(C(=O)NC(C(=O)NCC(C)C)C2CCN(C(=O)C3CCCC3)CC2)cc1 (configuration not stated)	i
Cc1ccccc1-c1nc2cnccn2c1NCCC(=O)NC1CCCCC1	i
COC[C@@H]1CN(C(=O)CCc2cccc(OC)c2)C[C@H]1c1ccncc1	-2%
SMILES	Pf Dd2 growth
COc1ccc2nc3n(c2c1)[C@@H](CNC(=O)c1ccccc1)COC3	i
CCC1Oc2ccc(NC(=O)c3ccc([N+](=O)[O-])cc3)cc2CN(Cc2ccc(F)cc2)C1=O (configuration not stated)	-10%
Cc1noc([C@@H]2CN(C(=O)c3occc3C)C[C@H]2COCC2CC2)n1	-14%
COc1ccc(C(C)NC(=O)c2ccc(-c3ccc(N4CCSCC4)nc3)cc2)cc1 (configuration not stated)	i
CC(C)CC(NC(=O)c1cccc(-n2cnnc2)c1)c1ncnn1C (configuration not stated)	-16%
COc1ccc(CN2CCc3nc(N(C)C)[nH]c(=O)c3CC2)c(OC)c1OC	i[5.79 µM]
O=C(Nc1ccc2c(N3CCCC3)ncnc2c1)c1ccccc1Br	13µM*
CCOC(=O)c1ccccc1Nc1cc(C)nc2nc(-c3ccco3)nn12	10µM*
CCn1cc(S(=O)(=O)N[C@@H]2CCOC[C@H]2O)c(C)n1	4%
COc1cccc(N2C(=O)NC(=NC3CCCCC3)C23CCN(CC2CCCCC2)C3)c1 (configuration not stated)	-1%
COc1ccc(-c2nnc3ccc(Nc4cccc(OC)c4)nn23)nc1	10µM*
COc1ccc(CN2CC3(CCN(C(=O)Nc4ccccc4)CC3)C2=O)cc1	-7%
COc1ccc2nc(C[C@@H]3C[C@@H](C(C)C)[C@H](CNCc4ccccc4OC)C=C3C)[nH]c2c1	1.3µM*
O=C(c1ccn[nH]1)N1CCC(c2nc(CCOCC3CCOCC3)no2)C1 (configuration not stated)	23%
NC(=O)[C@@H](Cc1ccccc1)NC(=O)C1=C[C@@H](NC(=O)c2ccco2)[C@@H](O)[C@H](O)C1	-14%[44.1 µM]
O=C(NCCc1noc(-c2cccnc2)n1)c1c2c(nc3ccccc13)CCCC2	i
COCCNC(=O)CN1CN(c2ccccc2)C2(CCN(C(=O)NC3CCCCC3)CC2)C1=O	i
CC1CCCN(C(=O)c2cc3c(Cl)nc4ccccc4c3s2)C1 (configuration not stated)	-2%

Compound activity from PubChem BioAssay.
